Data taken from PubChem BioAssay (Tox21).
Activity calls are given as the source filed them. Calls come from the whole dose curve; as a rule, active = well fitted curve in the direction sought with a large enough effect in the repeat runs; inconclusive = weak or mixed curves; inactive = flat fitted curve, though single readings scatter.

assay: qHTS assay to test for compound auto fluorescence at 590 nm (red) in HepG2 cell free culture (AID 720684); details: cell-free medium autofluorescence, red 540/590 nm; series mostly up to 91.3 µM
Excerpt: U.S. Tox21 Program National Center for Advancing Translational Sciences [NCATS] NIH Chemical Genomics Center [NCGC] U.S. Environmental Protection Agency [EPA] National Institutes of Environmental Health Sciences [NIEHS] National Toxicology Program [NTP] U.S. Food and Drug Administration [FDA] Tox21 Assay Overview: Compound auto fluorescence often interferes with screening of the compound library against various biological targets and signaling pathways. Some of these compounds may have fluorophoric properties. Such properties may interfere with the assay outputs resulting in false positives and/or negatives. To decrease such complications and ensure the compound activities are relevant in terms of biological response, the Tox21 10K compound library was screened for auto fluorescence. From the fluorophores used as reporter signals in our screening assays, the auto fluorescence equivalencies of compounds against three fluorophores have been evaluated: Triamterene, Fluorescein and Rose Bengal sodium for blue, green and red fluorescence, respectively. The fluorescence intensities were measured using Excitation/Emission wavelengths at 405/460nm, 485/535nm and 540/590nm for blue, green and red labels, respectively. This assay includes the red fluorescence data.
Tox21 Assay Protocol Summary: 5 uL of culture medium (MEM containing 10% FBS) per well was dispensed into black wall/clear bottom 1536-well plates using a Multidrop Combi Dispenser (ThermoFisher Scientific, Waltham, MA). After 23 nL compound or DMSO vehicle was transferred into assay plate by a pintool work station (Kalypsys, San Diego, CA), fluorescence intensities in the assay plates were measured by an Envision (PerkinElmer, Shelton, CT) plate reader using three labels for measuring blue, green and red fluorescence at […] 460, 535 and 590nm respectively.
% is set by controls: 0 for no effect and ±100 for the full control effect.

| SMILES | outcome | fluorescence, % of Rose Bengal |
| --- | --- | --- |
| CCO/C=C1\N=C(c2ccccc2)OC1=O | inactive | – |
| CC(C)OCCO | inactive | – |
| CN(C)CCc1c[nH]c2ccc(CS(=O)(=O)N3CCCC3)cc12 | inactive | – |
| C=CCCCCCCCCCCCCCC | – | 0.0019% [at 18.6 µM] (inactive) |
| Cc1ccc2cccnc2c1 | inactive | – |
| CC(O)C(CO)C(C)O (stereo not given) | inactive | – |
| CCCc1ccc(O)c(OC)c1 | inactive | – |
| Nc1cc(S(=O)(=O)O)ccc1O | inactive | – |
| CNC(C)=O | inactive | – |
| Clc1cc(Cl)c(Cl)c(Cl)c1Cl | inactive | – |
| CCC(C)SSC(C)CC (stereo not given) | inactive | – |
| CCCCCCCCCCCCCCCCN(C)C | – | -0.0248% [at 3.72 µM] (inactive) |
| CC(C)C[P+](C)(CC(C)C)CC(C)C | inactive | – |
| N#Cc1ccccc1C#N | inactive | – |
| CC(CC(=O)Cl)CC(C)(C)C (stereo not given) | inactive | – |
| NCC1CCC(C(=O)Oc2ccc(CCC(=O)O)cc2)CC1 (stereo not given) | inactive | – |
| COc1cc2nc(N3CCN(C(=O)C4CCCO4)CC3)nc(N)c2cc1OC (stereo not given) | inactive | – |
| C/C(=N\O)c1ccc(OCC(=O)N2CCCCC2)cc1 | inactive | – |
| C[C@@H]1NC(=O)[C@@H](N)CNC(=O)[C@H](C2CCNC(N)=N2)NC(=O)/C(=C/NC(N)=O)NC(=O)[C@H](CNC(=O)C[C@@H](N)CCCN)NC1=O (stereo not given in full) | inactive | – |
| CC(C)(O)c1ccc(C(C)(C)O)cc1 | inactive | – |

| SMILES | outcome | fluorescence, % of Rose Bengal |
| --- | --- | --- |
| CC(C)(Sc1cc(C(C)(C)C)c(O)c(C(C)(C)C)c1)Sc1cc(C(C)(C)C)c(O)c(C(C)(C)C)c1 | – | -0.645% [at 18.6 µM] (inactive) |
| Cc1cc(C)c(N)c(Cl)c1 | inactive | – |
| Nc1ccc(C(=O)NCC(=O)O)cc1 | – | -0.0233% [at 18.6 µM] (inactive) |
| CCCCCCC(O)CO (stereo not given) | inactive | – |
| C=CC(=O)CC | inactive | – |
| CN1C(CCl)Nc2cc(Cl)c(S(N)(=O)=O)cc2S1(=O)=O (stereo not given) | inactive | – |
| CCCCCC(CC)OC(=O)CCCOc1ccc(Cl)cc1Cl (stereo not given) | inactive | – |
| O=C1CC2(CCCC2)CC(=O)N1CCNCC1COc2ccccc2O1 (stereo not given) | inactive | – |
| CC(=O)Nc1ccc(OCCOCCOc2ccc(NC(C)=O)cc2)cc1 | inactive | – |
| O=S(=O)(O)c1ccc(Cl)cc1 | inactive | – |
| CC(C)(C)C(=O)CCc1ccc(Cl)cc1 | inactive | – |
| CCCC(=O)OC | inactive | – |
| CCOc1ccccc1OCCN[C@H](C)Cc1ccc(OC)c(S(N)(=O)=O)c1 | inactive | – |
| CC(C)(C)c1ccc(N)cc1 | inactive | – |
| CC(=O)SCC(CC(=O)c1ccc(C)cc1)C(=O)O (stereo not given) | inactive | – |
| C[C@@H](CN1CC(=O)NC(=O)C1)N1CC(=O)NC(=O)C1 | inactive | – |
| CCCC(C)C(O)CC (stereo not given) | inactive | – |
| CC(=O)OCC(=O)[C@@]1(O)CC[C@H]2[C@@H]3CCC4=CC(=O)C=C[C@]4(C)[C@H]3[C@@H](O)C[C@@]21C | inactive | – |
| CC(C)C(C)C | inactive | – |
| CCCCN=C(N)N=C(N)N | inactive | – |
